An excerpt weighted towards active compounds, which were near 9% of everything screened.
BAZ2B block: BAZ2B (human) inhibition. AlphaScreen BAZ2B-H3K14Ac peptide displacement. Potency, µM (doses to about 114 µM), inactives show at the highest dose activity change, negative = inhibition, actives largely listed as inhibitors. 4.4% of 360,000 active. AID 504333; also: % is scaled to controls: 0 for no effect and ±100 for the full control effect; nearly all actives have a fitted effect of over 60% in size
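AlphaScreen luminescence quantifies BAZ2B engagement of H3K14Ac peptide; the protein and biotinylated peptide are both at 50 nM final, buffer PBS pH 7.4 with 0.01% Tween-20, all steps at room temperature.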
JMJD2A Tudor: blocks the human JMJD2A Tudor domain; AID 504339; O75164; Potency, µM (doses to about 114 µM), for the others: at the highest dose activity change, negative = inhibition, actives largely listed as inhibitors; 4.4% of 390,000 active; AlphaScreen JMJD2A-Tudor / H3K4me3 peptide binding; also: % is scaled to controls: 0 for no effect and ±100 for the full control effect; nearly all actives have a fitted effect of over 50% in size
HP1b chromo inh: HP1-beta chromodomain-methylated histone interaction inhibition | P83916 | AlphaScreen HP1-beta / biotin-H3K9me3 peptide binding | Potency, µM (titrated, usually from 114 µM), inactives show at the highest dose activity change, negative = inhibition, hits mostly inhibitors | 0.56% of 390,000 active; also: nearly all actives have a fitted effect of over 70% in size
Target sequence (P83916 whole entry, looked up): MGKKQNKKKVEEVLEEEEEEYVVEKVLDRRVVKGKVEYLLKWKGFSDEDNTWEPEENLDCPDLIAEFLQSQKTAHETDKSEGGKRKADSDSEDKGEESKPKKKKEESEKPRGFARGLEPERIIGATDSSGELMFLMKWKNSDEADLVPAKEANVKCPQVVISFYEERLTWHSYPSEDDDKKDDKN
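AlphaScreen: HP1-beta (50 nM) preformed 30 min with biotin-H3(1-18)K9me3 peptide (50 nM) in PBS pH 7.4, 0.01% Tween-20. Compound added for 30 min at RT, then streptavidin donor/nickel chelate acceptor beads (10 ug/mL) for 30 min.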
PLK1 PBD block: inhibitors of human PLK1 polo-box domain binding. Plk1 PBD binding of FITC phosphopeptide, fluorescence polarization. AID 720504. Potency, µM, for the others: max response, negative = inhibition, hits mostly inhibitors. P53350. 2.8% of 360,000 active; also: series mostly up to about 57 µM; % is scaled to controls: 0 for no effect and ±100 for the full control effect; nearly all actives have a fitted effect of over 65% in size
12-LOX inh: ALOX12 (human) lipoxygenase inhibition; Potency, µM (doses to about 108 µM), for inactives: top-dose activity change, negative = inhibition, actives largely listed as inhibitors; 1.1% of 580,000 active; AID 1671190; purified 12hLO, xylenol orange hydroperoxide absorbance; also: % is scaled to controls: 0 for no effect and ±100 for the full control effect
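Purified human 12hLO at 150 nM in 25 mM Hepes, 0.01% Triton X-100, pH 7.0, preincubated 15 min at room temperature with compound. Reaction started with 40 uM arachidonic acid, 30 min at room temperature. Hydroperoxide measured by Fe-xylenol orange, 573/405 nm absorbance ratio.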
G9a block: inhibitors of human histone lysine methyltransferase G9a. G9a H3K9 monomethylation, AlphaScreen, 2 h. Potency, µM (titrated, usually from 102 µM), for inactives: top-dose activity, negative = inhibition, usual class: inhibitors. 8.8% of 350,000 active; also: % is scaled to controls: 0 for no effect and ±100 for the full control effect; nearly all actives have a fitted effect of over 75% in size
Target sequence (Q96KQ7 913-1193 limits assumed): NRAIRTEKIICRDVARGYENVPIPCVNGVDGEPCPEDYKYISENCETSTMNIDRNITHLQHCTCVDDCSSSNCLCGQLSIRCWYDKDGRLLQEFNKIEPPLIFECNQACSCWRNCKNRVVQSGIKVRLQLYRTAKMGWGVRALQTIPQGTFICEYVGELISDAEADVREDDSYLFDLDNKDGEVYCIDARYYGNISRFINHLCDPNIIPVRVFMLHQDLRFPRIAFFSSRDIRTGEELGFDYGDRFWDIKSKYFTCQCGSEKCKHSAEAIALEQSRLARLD
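AlphaScreen read-out: biotin-H3K9 peptide (500 nM) methylation by 20 nM enzyme with 20 uM SAM, 2 h at room temperature after 15 min compound preincubation; anti-monomethyl H3K9 antibody plus donor/acceptor beads, 10 min dark.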
Numbers without * were called inactive; ? = inconclusive; / = no result given; ! = repeats disagree; [ ] = dose if it differs, or a comment. Calls follow the shape of the dose curve; as a rule, active = well fitted curve in the direction sought with a large enough effect; inconclusive = small, poorly fitted or top-dose-only effect, or another doubt; inactive = no such curve, though single readings can be large; an effect the other way counts as inactive or inconclusive. Potency is read from the fitted curve at half-maximal effect.

SMILES	BAZ2B block	JMJD2A Tudor	HP1b chromo inh	PLK1 PBD block	12-LOX inh	G9a block
CC/C(C)=N/NC(=O)C(O)(c1ccccc1)c1ccccc1	/	/	/	/	4%	/
COc1cc2c(cc1OC)C(C(=O)N(C)Cc1ccccc1)C(c1cccnc1)N(C)C2=O (stereo not drawn)	3%	-3%	32%	-4%	0%	2%[59 µM]
CC[C@H]1OC(=O)[C@H](C)[C@@H](O[C@H]2C[C@@](C)(OC)[C@@H](O)[C@H](C)O2)[C@H](C)[C@@H](O[C@@H]2O[C@H](C)C[C@H](N(C)C)[C@H]2O)[C@](C)(O)C[C@@H](C)C(=O)[C@H](C)[C@@H](O)[C@]1(C)O	-33%	-29%	29%	21µM*	15%	1%[12.7 µM]
O=C(c1ccccc1)c1ccc(OCC(=O)N2CCOCC2)cc1	-16%	2%	33%	1%	15%	2%
COc1ccccc1COCC(O)CN(CC(O)COCc1ccccc1OC)C12CC3CC(CC(C3)C1)C2 (stereo not drawn)	/	/	/	/	-8%	/
O=c1cc(C(F)(F)F)nc(SCc2cccc3ccccc23)[nH]1	-17%	-8%	32%	30µM*	-25%	-17%
CCN(CC)c1ccc(S(=O)(=O)N2CCOCC2)cc1NC(=O)COC(=O)/C=C/c1ccccc1	/	-3%	31%	-1%	52%	/
COc1ccc(C(=O)NC(=S)Nc2cc(C)ccn2)cc1[N+](=O)[O-]	-31%	-13%	37%	-1%	-6%	2.8µM*
CCN(CC)C(=O)c1ccc(/C=C/c2c[nH]c3ccccc23)[n+](C)c1	-9%	?	19%	102%	?	3.2µM*
COc1ccc(-n2cc(-c3ccccc3)c3c(N4CCN(CCO)CC4)ncnc32)cc1	?	?	-9%	-13%	?	50µM*
COC(=O)c1cc(NC(=O)c2cccc(C(F)(F)F)c2)c(=O)oc1C/C=N/OCc1cccc(Cl)c1Cl	-6%	-21%[11.4 µM]	-21%	-8%	?	40µM*
COc1ccc(-c2cc3c(=O)n(CCNC(=O)c4c(F)cccc4F)ccn3n2)cc1	/	/	/	/	45%	/
O=C(CSc1nc2ccccc2s1)NC1CCCC1	-23%	-10%	5%	-1%	157%	22µM*
CC(C)(C)c1ccc(C(=O)Oc2ccc3c(c2)OCC3=O)cc1	6%	5%	35%	-16%	23%	50µM*
COCCCn1c(SCCc2ccccc2)nc2cc(OC)c(OC)cc2c1=N	-35%	-31%	26%	-7%	?	3%
Cc1cccc(N2CCN(S(=O)(=O)c3ccc4c(c3)NC(=O)CO4)CC2)c1C	?	?	-14%	27µM*	-4%	44%
O=C(CC(CC(=O)c1ccc(Cl)cc1)c1ccccc1C(=O)O)c1ccc(Cl)cc1	-9%	0%	16%	?	?	1%
Cc1nc(SC(C)c2cccc(F)c2)sc1CC(N)=O (stereo not drawn)	/	/	/	/	-6%	/
CC(=O)c1cccc(NC(=O)Nc2cccs2)c1	?	-23%	1%	-30%	235%	?
O=C1N=C(N2CCCCC2)S/C1=C/C1=Cc2ccccc2OC1	-7%	0%	17%	-10%	2%	?
CCOP(C)(=O)C1(C(=O)OCc2ccccc2)CC1 (stereo not drawn)	3%	-3%	10%	-4%	-3%	22%[59 µM]
O=C(NCCc1c[nH]c2ccccc12)C(=O)NCC1OCCCN1S(=O)(=O)c1ccc(F)cc1 (stereo not drawn)	?	-34%	7%	2%	-4%	-8%[59 µM]
Cn1cc(Br)c(C(=O)N2CCN(c3cccc(Cl)c3)CC2)n1	-16%	-20%	34%	-11%	3%	-4%[59 µM]
Cc1cccc(NC(=O)c2ccc(COc3ccc4ccccc4c3)o2)n1	2%	-10%	48%	-11%	-16%	-8%
N#CC1=C2SCN(C3CCCCC3)CN2C(=O)CC1c1c(F)cccc1Cl (stereo not drawn)	/	22µM*	?	/	?	2.8µM*
SMILES	BAZ2B block	JMJD2A Tudor	HP1b chromo inh	PLK1 PBD block	12-LOX inh	G9a block
O=S1(=O)CCN(Cc2cn(C[C@H]3C[C@@H](NCc4ccc(F)cc4)[C@H](O)[C@@H]3O)nn2)CC1	/	/	/	/	13µM*	/
COCCN(CC(=O)Nc1ccccc1C(F)(F)F)C(=O)/C=C/c1cc(Cl)c2c(c1)OCO2	-3%	-22%	28%	-6%	-81%	6%[12.7 µM]
CCCCCNC(=O)C(c1ccccc1F)n1c(=O)c(-c2ccco2)nc2ccccc21 (stereo not drawn)	/	/	/	?	20µM*	/
Cc1ccc(CC#N)c(-c2c(CC#N)ccc(C)c2C)c1C	/	/	/	-9%	14%	/
Cc1cccc(C)c1OCC(=O)N/N=C/C=C/c1ccco1	-18%	-29%	38%	-10%	?	32µM*
Cn1nc(C(=O)N2CCN(c3ccc(Cl)cc3)CC2)c2c1-c1ccccc1S(=O)(=O)C2	-12%	-11%	29%	-4%	18%	-4%[59 µM]
Cn1cccc1C(=O)N1CCC2(CC1)CN(Cc1ccc(C#N)cc1)C2	/	/	/	/	9%[57.4 µM]	-3%[12.7 µM]
O=c1oc2c(-c3ccc([N+](=O)[O-])cc3)cc(O)cc2s1	-26%	-32%	?	-16%	40µM*	56µM*
O=C(N/N=C/c1cccc([N+](=O)[O-])c1)c1ccc(Br)cc1	-18%	?	28%	-16%	9%	3%
COC(=O)[C@@H]1CCCN1c1ccc(-c2nc(-c3ccccc3F)no2)cn1	/	/	/	/	1%	/
O=C(O)CN1C2=NCCCN2c2ccccc21	-25%	5%	14%	-11%	?	?
C=CCCC1CN(Cc2ccc(OC)cc2)S(=O)(=O)c2c(Oc3ccc(F)cc3OC)cccc2O1 (stereo not drawn)	/	/	/	/	10%	/
COc1ccc(C)cc1NC(=O)c1cc(S(=O)(=O)N2CCOCC2)cn1C	-32%	-21%	11%	-8%	12%	27%
CCOc1cc(C(=S)N2CCOCC2)ccc1OC(=O)c1ccccc1	?	-34%	-25%	?	?	22µM*
CCc1cccc(Nc2cc(C)nc3ncnn23)c1	-3%	?	9%	24µM*	8%[57.4 µM]	2%

Source: PubChem BioAssay
